Experimental data from PubChem BioAssay AID1159580 (chemical genetic matrix, 2015).
Where “and” joins values, the source holds several entries; their conditions need not be identical. Equal values may be shown once. Hit rate of the full screen: of about 5,500 compounds, about 2,000 (36%) were called active. Another 18% or so got no clear call; they are omitted. Rule as the data show it: active = normalized growth mostly below about 0.91 (no sharp cut-off); inconclusive = no clear call, values can overlap the other calls; inactive = mostly above about 0.92. The list shows a part of the results. The source holds several records for some structures; these can differ, active in one and inactive in another.

Test: chemical genetic growth profiling, strain panel (AID 1159580);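 also: tested at 20 µM; growth read once vehicle control cultures reached saturation at 30 °C; 1 = growth at the plate median or of vehicle wells; lower values mean less growth of the strain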
Settings: growth OD

Measured: normalized growth

Oc1ccc(O)cc1
active: S. cerevisiae deletion strains, locus YBR021W, strain FUR4, stronger effect = lower value 0.688 | S. cerevisiae deletion strains, locus YGR229C, strain SMI1, stronger effect = lower value 0.637 | S. cerevisiae deletion strains, locus YGR252W, strain gcn5, stronger effect = lower value 0.765 | S. cerevisiae deletion strains, locus YNL307C, strain MCK1, stronger effect = lower value 0.794
0.989 (inactive) and 0.9 (active): S. cerevisiae deletion strains, locus YAL013W, strain DEP1, stronger effect = lower value
inactive: S. cerevisiae deletion strains, locus YAL040C, strain CLN3, stronger effect = lower value 1.1 | S. cerevisiae deletion strains, locus YBR229C, strain ROT2, stronger effect = lower value 1.02 | S. cerevisiae deletion strains, locus YCL029C, strain bik1, stronger effect = lower value 1.04 | S. cerevisiae deletion strains, locus YCL061C, strain MRC1 (second series), stronger effect = lower value 0.978 | S. cerevisiae deletion strains, locus YDL035C, strain GPR1, stronger effect = lower value 0.9 | S. cerevisiae deletion strains, locus YDL074C, strain BRE1, stronger effect = lower value 0.96 | S. cerevisiae deletion strains, locus YDL101C, strain DUN1, stronger effect = lower value 1.02 | S. cerevisiae deletion strains, locus YDL134C, strain PPH21, stronger effect = lower value 0.987 | S. cerevisiae deletion strains, locus YDL185W, strain tfp1, stronger effect = lower value 1.01 | S. cerevisiae deletion strains, locus YDL192W, strain arf1, stronger effect = lower value 1.02 | S. cerevisiae deletion strains, locus YDR101C, strain arx1, stronger effect = lower value 1.03 | S. cerevisiae deletion strains, locus YDR150W, strain NUM1, stronger effect = lower value 1.01 and 0.953 | S. cerevisiae deletion strains, locus YDR162C, strain NBP2, stronger effect = lower value 0.987 | S. cerevisiae deletion strains, locus YDR318W, strain mcm21, stronger effect = lower value 1 | S. cerevisiae deletion strains, locus YDR363W, strain ESC2, stronger effect = lower value 0.997 | S. cerevisiae deletion strains, locus YDR388W, stronger effect = lower value 0.999 | S. cerevisiae deletion strains, locus YDR502C, strain sam2, stronger effect = lower value 1.02 | S. cerevisiae deletion strains, locus YEL061C, strain CIN8, stronger effect = lower value 1.02 | S. cerevisiae deletion strains, locus YER002W, strain NOP16, stronger effect = lower value 1 | S. cerevisiae deletion strains, locus YER110C, stronger effect = lower value 1.04 | S. cerevisiae deletion strains, locus YER155C, strain BEM2, stronger effect = lower value 1.02 | S. cerevisiae deletion strains, locus YER167W, strain BCK2, stronger effect = lower value 0.926 | S. cerevisiae deletion strains, locus YGL078C, strain dbp3, stronger effect = lower value 1.03 | S. cerevisiae deletion strains, locus YGL086W, strain mad1, stronger effect = lower value 0.985 | S. cerevisiae deletion strains, locus YGL248W, strain PDE1, stronger effect = lower value 0.975 | S. cerevisiae deletion strains, locus YGR078C, strain PAC10, stronger effect = lower value 0.858 and 1.01 | S. cerevisiae deletion strains, locus YGR135W, strain pre9, stronger effect = lower value 0.964 | S. cerevisiae deletion strains, locus YHR030C, strain SLT2, stronger effect = lower value 1 and 1.03 | S. cerevisiae deletion strains, locus YHR079C, strain IRE1 (second series), stronger effect = lower value 1 | S. cerevisiae deletion strains, locus YHR079C, strain IRE1, stronger effect = lower value 1.05 | S. cerevisiae deletion strains, locus YHR094C, strain hxt1, stronger effect = lower value 1.01 | S. cerevisiae deletion strains, locus YHR129C, strain ARP1, stronger effect = lower value 1.01 | S. cerevisiae deletion strains, locus YHR200W, strain rpn10, stronger effect = lower value 1 | S. cerevisiae deletion strains, locus YIL066C, strain RNR3, stronger effect = lower value 0.993 | S. cerevisiae deletion strains, locus YIL073C, strain SPO22, stronger effect = lower value 0.82 | S. cerevisiae deletion strains, locus YIL125W, strain kgd1, stronger effect = lower value 1.03 | S. cerevisiae deletion strains, locus YIR030C, strain dcg1, stronger effect = lower value 1.06 | S. cerevisiae deletion strains, locus YJL095W, strain BCK1, stronger effect = lower value 0.968 and 1.01 | S. cerevisiae deletion strains, locus YJL134W, strain LCB3, stronger effect = lower value 1.02 | S. cerevisiae deletion strains, locus YJL168C, strain set2, stronger effect = lower value 1.02 | S. cerevisiae deletion strains, locus YJL187C, strain SWE1 (second series), stronger effect = lower value 1.01 | S. cerevisiae deletion strains, locus YJR043C, strain POL32, stronger effect = lower value 0.86 | S. cerevisiae deletion strains, locus YJR066W, strain TOR1, stronger effect = lower value 1.02 | S. cerevisiae deletion strains, locus YJR075W, strain HOC1, stronger effect = lower value 0.951 | S. cerevisiae deletion strains, locus YKL009W, strain mrt4, stronger effect = lower value 1.03 | S. cerevisiae deletion strains, locus YKL068W, stronger effect = lower value 1.01 | S. cerevisiae deletion strains, locus YKL085W, strain MDH1 (second series), stronger effect = lower value 1.02 | S. cerevisiae deletion strains, locus YKL085W, strain MDH1, stronger effect = lower value 1.02 | S. cerevisiae deletion strains, locus YKL190W, strain CNB1, stronger effect = lower value 1 | S. cerevisiae deletion strains, locus YKR001C, strain vps1, stronger effect = lower value 0.927 | S. cerevisiae deletion strains, locus YLR039C, strain RIC1, stronger effect = lower value 0.904 | S. cerevisiae deletion strains, locus YLR058C, strain SHM2, stronger effect = lower value 1.01 | S. cerevisiae deletion strains, locus YLR102C, strain apc9, stronger effect = lower value 1.03 | S. cerevisiae deletion strains, locus YLR113W, strain HOG1, stronger effect = lower value 1.04 | S. cerevisiae deletion strains, locus YLR262C, strain YPT6, stronger effect = lower value 0.843 | S. cerevisiae deletion strains, locus YLR268W, strain sec22, stronger effect = lower value 0.98 | S. cerevisiae deletion strains, locus YLR330W, strain CHS5, stronger effect = lower value 1.01 | S. cerevisiae deletion strains, locus YLR342W, strain FKS1 (second series), stronger effect = lower value 0.801 | S. cerevisiae deletion strains, locus YLR371W, strain rom2, stronger effect = lower value 1.03 | S. cerevisiae deletion strains, locus YLR418C, strain cdc73, stronger effect = lower value 0.845 | S. cerevisiae deletion strains, locus YML016C, strain PPZ1, stronger effect = lower value 1.01 | S. cerevisiae deletion strains, locus YML032C, strain rad52, stronger effect = lower value 0.937 | S. cerevisiae deletion strains, locus YML124C, strain tub3, stronger effect = lower value 1.03 | S. cerevisiae deletion strains, locus YMR078C, strain ctf18, stronger effect = lower value 1.04 | S. cerevisiae deletion strains, locus YMR223W, strain ubp8, stronger effect = lower value 0.996 | S. cerevisiae deletion strains, locus YMR263W, strain SAP30, stronger effect = lower value 0.989 | S. cerevisiae deletion strains, locus YMR307W, strain GAS1, stronger effect = lower value 0.716 and 0.967 | S. cerevisiae deletion strains, locus YNL067W, strain RPL9B, stronger effect = lower value 0.933 | S. cerevisiae deletion strains, locus YNL128W, strain TEP1, stronger effect = lower value 1.02 | S. cerevisiae deletion strains, locus YNL153C, strain GIM3, stronger effect = lower value 0.995 | S. cerevisiae deletion strains, locus YNL175C, strain NOP13, stronger effect = lower value 1 | S. cerevisiae deletion strains, locus YNL183C, strain NPR1, stronger effect = lower value 1.03 | S. cerevisiae deletion strains, locus YNL197C, strain WHI3, stronger effect = lower value 1.01 | S. cerevisiae deletion strains, locus YNL224C, strain SQS1, stronger effect = lower value 1.02 | S. cerevisiae deletion strains, locus YNL233W, strain BNI4, stronger effect = lower value 0.985 | S. cerevisiae deletion strains, locus YNL250W, strain rad50, stronger effect = lower value 1.03 | S. cerevisiae deletion strains, locus YNL271C, strain bni1, stronger effect = lower value 1.05 | S. cerevisiae deletion strains, locus YNL298W, strain CLA4, stronger effect = lower value 1.04 | S. cerevisiae deletion strains, locus YNL322C, strain KRE1, stronger effect = lower value 1.02 | S. cerevisiae deletion strains, locus YNR052C, strain pop2, stronger effect = lower value 1.04 | S. cerevisiae deletion strains, locus YOL006C, strain TOP1, stronger effect = lower value 0.636 | S. cerevisiae deletion strains, locus YOL012C, strain htz1 0.667 | S. cerevisiae deletion strains, locus YOL147C, strain pex11, stronger effect = lower value 1.03 | S. cerevisiae deletion strains, locus YOR061W, strain CKA2, stronger effect = lower value 1.01 | S. cerevisiae deletion strains, locus YOR069W, strain VPS5, stronger effect = lower value 1.01 | S. cerevisiae deletion strains, locus YOR083W, strain WHI5 (second series), stronger effect = lower value 0.893 | S. cerevisiae deletion strains, locus YOR136W, strain idh2, stronger effect = lower value 1.03 | S. cerevisiae deletion strains, locus YOR144C, strain elg1, stronger effect = lower value 1.02 | S. cerevisiae deletion strains, locus YOR184W, strain ser1, stronger effect = lower value 0.979 | S. cerevisiae deletion strains, locus YOR231W, strain MKK1, stronger effect = lower value 1.06 | S. cerevisiae deletion strains, locus YOR316C, strain cot1, stronger effect = lower value 1.03 | S. cerevisiae deletion strains, locus YPL055C, strain LGE1, stronger effect = lower value 0.851 | S. cerevisiae deletion strains, locus YPL241C, strain CIN2, stronger effect = lower value 1.01 and 1 | S. cerevisiae deletion strains, locus YPL256C, strain CLN2, stronger effect = lower value 1.08 | S. cerevisiae deletion strains, locus YPR119W, strain clb2, stronger effect = lower value 1.04 | S. cerevisiae deletion strains, locus YPR141C, strain kar3, stronger effect = lower value 1.03 | S. cerevisiae deletion strains, locus YPR163C, strain tif3, stronger effect = lower value 1 | S. cerevisiae deletion strains, locus YPR167C, strain met16, stronger effect = lower value 1.02 | S. cerevisiae deletion strains, strain wtn01, stronger effect = lower value 0.999 | S. cerevisiae strains, strain wild type, stronger effect = lower value 1.01
